Hits are enriched below; roughly 7.3% of the tested compounds scored in any of these assays.
KinaseGlo FLuc – counter-screen: inhibitors of Kinase-Glo firefly luciferase | 0.28% of 200,000 active | Kinase-Glo luciferase, ATP luminescence, 8 min | AID 1379 | Potency, µM (highest dose often 38.3 µM), for the others: at the highest dose activity change, negative = inhibition, usual class: inhibitors | Q27757; note: % is set by controls: 0 for no effect and ±100 for the full control effect; nearly all actives have a fitted effect of over 60% in size
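Substrate mix (final 50 mM imidazole pH 7.2, 50 mM KCl, 7 mM MgCl2, 10 uM ATP, 0.01% Tween 20, 0.05% BSA) plus pin-tool compound, then Kinase-Glo detection mix; 8 min ambient, luminescence read.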
NPC1 prom act – NPC1 promoter activation; Huh7 NPC1 promoter luciferase reporter, 24 h; Potency, µM (doses to about 9.22 µM), inactives show at the top dose activation, actives largely listed as activators; 2.4% of 320,000 active; AID 485313; note: % of control where 0% means no effect; nearly all actives have a fitted effect of over 60% in size
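In 1536-well qHTS, Huh7 cells harboring an NPC1 promoter–luciferase construct received compound for 24 h; activation was quantified by luminescence following luciferase reagent addition.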
SMN2 splice enh – enhancers of SMN2 splice variant expression. HEK293 SMN2-luciferase splicing reporter, luminescence, 30-36 h. Potency, µM (series often up to 46.1 µM), for inactives: at the highest dose activity change, positive = activation, usual class: activators. 2.8% of 210,000 active; note: % of control where 0% means no effect; nearly all actives have a fitted effect of over 55% in size
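HEK293 cells carry an SMN2 minigene-luciferase reporter in which exon 7 inclusion puts luciferase in frame. Cells were seeded at 2000 cells/well, attached for 10-12 hours, then exposed to compounds for 30-36 hours at 37C before ONE-Glo luminescence.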
FLuc modulator – firefly luciferase modulation, counter-screen for miR-21 project; P08659; purified FLuc, Km substrates, luminescence inhibition; Potency, µM (series often up to 57.5 µM), inactives show at the highest dose activity change, negative = inhibition, most hits filed as inhibitors; 6.9% of 360,000 active;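 note: plate controls were vehicle for no effect and reference inhibitor for full effect; nearly all actives have a fitted effect of over 55% in size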
Target sequence (P08659 whole entry, looked up): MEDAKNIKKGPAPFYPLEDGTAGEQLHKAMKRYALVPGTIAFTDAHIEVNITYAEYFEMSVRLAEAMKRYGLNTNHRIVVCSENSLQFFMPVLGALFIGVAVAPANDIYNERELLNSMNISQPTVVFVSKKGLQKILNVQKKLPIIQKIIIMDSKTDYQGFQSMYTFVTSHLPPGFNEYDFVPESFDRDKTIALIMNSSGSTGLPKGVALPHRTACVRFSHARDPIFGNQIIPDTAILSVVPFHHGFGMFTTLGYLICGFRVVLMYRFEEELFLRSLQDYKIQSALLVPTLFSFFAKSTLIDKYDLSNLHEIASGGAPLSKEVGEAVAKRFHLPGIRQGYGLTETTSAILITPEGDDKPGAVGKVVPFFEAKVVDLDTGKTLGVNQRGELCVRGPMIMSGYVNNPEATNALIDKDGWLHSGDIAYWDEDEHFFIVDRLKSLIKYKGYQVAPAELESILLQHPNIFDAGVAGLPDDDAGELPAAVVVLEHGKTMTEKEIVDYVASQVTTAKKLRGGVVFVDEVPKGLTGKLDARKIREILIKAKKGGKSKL
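Purified P. pyralis luciferase, 10 nM final, with Km-level 10 uM D-luciferin and 10 uM ATP in 50 mM Tris acetate pH 7.5, 10 mM Mg acetate, 0.01% Tween-20, 0.05% BSA; 6-point qHTS titration about 60 µM downward; luminescence read.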
Rab9 prom act – activators of Rab9 promoter | Huh7 Rab9 promoter-luciferase reporter, luminescence, 24 h | Potency, µM (highest dose often 9.22 µM), inactives show at the highest dose activation, negative = inhibition, hits mostly activators | 2.8% of 320,000 active; note: % of control where 0% means no effect; nearly all actives have a fitted effect of over 60% in size
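Luminescence read-out: Huh7 cells stably expressing Rab9-luciferase, treated 24 h with compound at 37 °C, then lysed with luciferase reagent for 10 min at ambient before reading.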
Starred values were filed as active, the others as inactive; ? = inconclusive; . = not tested or not shown; [ ] = another dose, or the depositor's remark. Calls come from the whole dose curve; as a rule, active = well fitted curve in the direction sought with a large enough effect; inconclusive = small, poorly fitted or top-dose-only effect, or another doubt; inactive = no such curve, though single readings can be large; an effect the other way counts as inactive or inconclusive. Potency is the fitted concentration of half-maximal effect.

SMILES	KinaseGlo FLuc	NPC1 prom act	SMN2 splice enh	FLuc modulator	Rab9 prom act
Cn1c(C(=O)NCc2ccccc2Cl)cc2sc(Cl)cc21	.	.	28µM*	?	.
O=C(NN=C1CCN(Cc2ccccc2)CC1)c1cc2ccccc2cc1O	2%	-1%	13%	?	5%
Cc1ccc(NC(=O)CSc2nccn2Cc2ccco2)cc1	.	?	.	19µM*	4.5µM*
COc1ccc(/C=C/C(=O)NC(=S)Nc2ccc(N3CCN(C(C)=O)CC3)cc2)cc1	.	-19%	.	-3%	-6%
c1ccc(-c2nnc(-c3ccccn3)s2)nc1	.	0.1µM*	.	1.3µM*	0.089µM*
COc1ccc(C(=O)CC2(O)C(=O)N(CCc3ccccc3)c3ccc(Br)cc32)cc1OC (centres undefined)	.	.	-15%	-17%	.
CNC(=O)c1c(NC(=O)c2nc3ccccc3s2)sc2c1CCC2	-3%	?	13µM*	5.4µM*	2µM*
Cc1ccc(C(=O)Nc2ccc(N3CCN(C)CC3)cc2)c(Cl)c1	.	3.5µM*	.	24µM*	3.5µM*
COC(=O)CN1C(C(=O)c2ccccc2)=C(OC(=O)c2ccc(C)cc2)c2ccccc2S1(=O)=O	.	.	2%	0%	.
CCOC(=O)c1ccc(NC(=O)CSc2nccn2Cc2ccc(OC)cc2)cc1	.	.	.	1%	.
COc1cccc(Nc2ncnc3c2cnn3-c2cccc(C)c2)c1	-2%	?	-9%	17µM*	?
c1ccc(-c2ccc(-c3ccc(C4=NCCN4)cc3)o2)cc1	0%[7.66 µM]	.	22%[9.22 µM]	.	.
Cc1cc(C)nc(S/C=C/C(=O)c2ccc(F)cc2)n1	.	-6%	.	1.9µM*	-19%
O=C(N/N=C/c1ccoc1)c1ccccc1O	.	2%	.	11µM*	-2%
COc1ccccc1C(=O)Nc1ccc(Br)cc1C	0%	?	.	17µM*	?
CNS(=O)(=O)c1cccc(C(=O)Nc2cccc(Cl)c2)c1	-1%	19%	-19%	?	26%
COCC(=O)Nc1ccccc1C(=O)Nc1ccc(OC)cc1	0%	?	?	1%	2.8µM*
Cc1ccc(-c2nn(-c3ccccc3)cc2/C=N/n2c(-c3cccs3)n[nH]c2=S)cc1	.	0%	.	?	-4%
Cc1cc2nc(-c3cccc(NC(=O)COc4ccc(C(C)C)cc4)c3)oc2cc1C	.	.	12%	1.5µM*	.
CCOC(=O)c1ccccc1NC(=O)N(C)CCc1c(C)nn(CC)c1C	.	.	.	-1%	.
CCCC(=O)Nc1cc(C(=O)NCc2ccccc2)ccc1S(=O)(=O)c1ccc(Cl)cc1	.	.	.	6%	.
CCCCOC(=O)Nc1ccc(C)c(Cl)c1	-8%	3.5µM*	?	6.7µM*	2.8µM*
COc1cccc([C@@H]2Oc3ccc(Br)cc3C[C@H]2OC(=O)N[C@H](C)C2CCCCC2)c1	2%	.	2%	.	.
Cc1csc(-c2cccnc2)n1	1%	-3%	7%	1%	3%
Cc1ccc(S(=O)(=O)Nc2cc3c(cc2NCc2ccccc2)n(C)c(=O)n3C)c(C)c1	.	.	10µM*	?	.
SMILES	KinaseGlo FLuc	NPC1 prom act	SMN2 splice enh	FLuc modulator	Rab9 prom act
COCCNC(=O)C1(CC(C)C)C=CCN1C(C)=O (centres undefined)	3%	.	5%	.	.
O=C(NCc1ccco1)c1cc(-c2cccs2)nc2ccccc12	1%	-3%	-10%	-15%	12%
Cc1oc2cc3oc(=O)c(CCC(=O)N[C@H](C(=O)O)C(C)C)c(C)c3cc2c1C	.	-4%	.	?	7%
CNC(=S)N/N=C/c1c(C)nn(-c2ccccc2)c1Cl	-3%	12%	?	?	29%
O=C(Nc1ccc(C(=O)c2ccccc2)cc1)c1ccccc1	.	3.5µM*	.	11µM*	2µM*
Cc1nn2c(=O)cc(COC(=O)c3cccc(NC(=O)c4ccc(C(C)(C)C)cc4)c3)nc2s1	.	.	.	0.54µM*	.
NCCc1nnc(SCc2ccccc2F)o1	-1%	2%	-2%	2%	0%
CCc1nc2ccccc2c(C(=O)Oc2cccc3cccnc23)c1C	-3%	7%	-19%	15µM*	12%
CCOc1ccc(NCc2nc3ccccc3n2CCOc2ccccc2)cc1	-2%	?	-43%	12µM*	25%
CC(Sc1cn(CCNC(=O)c2ccccc2F)c2ccccc12)c1ccccc1 (centres undefined)	.	.	-17%	-13%	.
O=C(NCc1ccc(Cl)cc1)c1ccc2oc(=O)n(Cc3ccccc3)c2c1	.	.	.	-10%	.
COc1ccccc1Nc1nn2c(=O)c3ccc(C(=O)NC4CCC(C)CC4)cc3nc2s1 (centres undefined)	.	.	.	-1%	.
Cc1ccccc1C(=O)O/N=C(\c1ccccc1)c1ccccn1	-3%	0%	20%	21µM*	0%
CC(C)/C=C1\CC/C(=C\c2ccc(N(C)C)cc2)C1=O	-1%	3.5µM*	?	0.95µM*	?
O=C(NCc1cccc(Cl)c1)c1oc(=O)c2ccccc2c1-c1ccccc1	.	.	-3%	1%	.
COc1ccc(OCC(=O)c2c(O)c3ccccc3oc2=O)cc1	1%	0%	.	17µM*	2%
CCOc1ccc(CNS(=O)(=O)c2cc3c(cc2C)NC(=O)CO3)cc1OC	.	.	.	-3%	.
Cc1cc(C2=NNC(=NC3CC3)SC2)c(C)n1Cc1ccco1	?	-34%	-70%	0.12µM*	-50%
S=c1nc2ccccc2c2nc(-c3ccccc3Cl)[nH]n12	.	16%	.	?	27%
O=C(NNC(=O)c1cc2ccccc2cc1O)c1cccs1	.	3.2µM*	.	12µM*	3.5µM*
Cc1ccc(NC(=S)NC(=O)c2sc3ccccc3c2Cl)c(C(=O)O)c1	-3%	1%	9%	27µM*	-2%
CC(=O)Nc1ccc(NC(=O)C2CCCCC2C(=O)O)cc1 (centres undefined)	2%	-1%	5%	1%	-3%
Cc1noc(/C=C/c2ccco2)c1S(=O)(=O)N1CCC(C(=O)Nc2ccc(F)c(Cl)c2)CC1	.	.	-5%	-7%	.
Cc1cc(C(=O)COC(=O)c2ccco2)c(C)n1Cc1ccco1	-10%	?	13%	0.21µM*	1.4µM*
O=C(Nc1ccc2c(c1)OCCO2)c1cccc(Br)c1	.	1.3µM*	.	1.1µM*	1.4µM*
SMILES	KinaseGlo FLuc	NPC1 prom act	SMN2 splice enh	FLuc modulator	Rab9 prom act
COc1ccc(NS(=O)(=O)c2ccc(-c3cnc(C4CC4)o3)cc2)cc1Cl	.	.	.	-4%	.
O=C(Nc1ccc(C(=O)N2CCN(c3ccc(F)cc3)CC2)cc1)c1nsc2ccccc12	.	.	.	7.6µM*	.
O=C(CSc1nc(=O)n(CCN2CCOCC2)c2c1CCC2)Nc1ccccc1	.	.	.	4%	.
Cc1ccccc1Nc1c(-c2ccc(N3CCOCC3)cc2)nc2ncccn12	3%	14%	-11%	11µM*	-1%
CC(=O)Nc1ccc(/C(C)=N/NS(=O)(=O)c2ccc(C)cc2)cc1	-1%	-2%	-18%	3%	0%
O=C(Nc1nccs1)c1ccc([N+](=O)[O-])cc1	.	?	.	-13%	30%
CCC(CC)C(=O)Nc1nc(-c2ccc3c(c2)CCN3C(=O)C2CC2)c(C)s1	-1%	-2%	-30%	3%	-3%
C=CCNC(=O)C1CC(=O)N(c2ccc(OCC(=O)Nc3ccccc3)cc2)C1 (centres undefined)	-5%	2.8µM*	13µM*	12µM*	3.5µM*
